In experiment [1] the target is Voltage-gated inwardly rectifying potassium channel KCNH2 (Homo sapiens) (UniProt Q12809). Description: qHTS Assay for Small Molecule Inhibitors of the Human hERG Channel Activity (AID 588834).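 Note: lower thallium flux fluorescence means stronger hERG block; nearly all actives have a fitted effect of over 50% in size.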 Note: potency is the fitted concentration of half-maximal effect. The settings on record: U2OS BacMam hERG, FluxOR thallium flux fluorescence; series mostly up to 46.1 µM. In short, it runs like this: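 Cells were infected with hERG-BacMam virus for 4 hrs at room temperature, grown overnight, then seeded at 2000/well. After dye loading and roughly 10 min compound treatment, thallium influx was triggered and fluorescence recorded.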
Sequence of Voltage-gated inwardly rectifying potassium channel KCNH2 (Homo sapiens) (Q12809 whole entry, looked up): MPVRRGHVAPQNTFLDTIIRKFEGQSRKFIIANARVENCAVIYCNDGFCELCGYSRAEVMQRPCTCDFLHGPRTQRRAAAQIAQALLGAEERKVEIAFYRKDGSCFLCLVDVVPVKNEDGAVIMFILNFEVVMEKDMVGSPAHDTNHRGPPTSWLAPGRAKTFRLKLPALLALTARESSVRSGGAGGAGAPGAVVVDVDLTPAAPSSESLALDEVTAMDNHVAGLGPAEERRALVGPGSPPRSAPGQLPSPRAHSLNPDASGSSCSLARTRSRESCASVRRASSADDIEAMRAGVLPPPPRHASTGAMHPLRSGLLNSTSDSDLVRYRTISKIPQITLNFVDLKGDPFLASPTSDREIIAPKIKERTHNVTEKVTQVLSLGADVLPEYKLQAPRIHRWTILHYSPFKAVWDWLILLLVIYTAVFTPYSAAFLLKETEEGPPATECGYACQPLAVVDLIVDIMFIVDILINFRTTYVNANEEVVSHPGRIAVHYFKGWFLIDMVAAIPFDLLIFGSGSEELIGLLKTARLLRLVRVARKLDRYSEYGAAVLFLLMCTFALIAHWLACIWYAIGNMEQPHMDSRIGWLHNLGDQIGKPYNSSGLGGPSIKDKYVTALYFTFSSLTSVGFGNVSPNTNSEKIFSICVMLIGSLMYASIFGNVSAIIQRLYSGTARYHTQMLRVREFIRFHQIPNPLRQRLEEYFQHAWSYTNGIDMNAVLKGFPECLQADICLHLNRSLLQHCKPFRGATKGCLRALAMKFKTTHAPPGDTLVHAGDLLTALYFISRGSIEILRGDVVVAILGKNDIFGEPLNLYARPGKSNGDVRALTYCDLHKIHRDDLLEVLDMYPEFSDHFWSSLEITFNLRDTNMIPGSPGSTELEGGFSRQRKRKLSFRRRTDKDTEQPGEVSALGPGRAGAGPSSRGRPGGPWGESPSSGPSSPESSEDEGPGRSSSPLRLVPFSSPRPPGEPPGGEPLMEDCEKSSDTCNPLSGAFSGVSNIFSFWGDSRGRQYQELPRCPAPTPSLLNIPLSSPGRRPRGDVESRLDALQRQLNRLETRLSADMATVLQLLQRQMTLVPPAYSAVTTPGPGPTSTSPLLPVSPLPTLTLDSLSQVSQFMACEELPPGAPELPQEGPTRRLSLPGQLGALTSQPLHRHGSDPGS

Experiment [2] has as its target Luciferin 4-monooxygenase (Photinus pyralis) (UniProt P08659). Description: Biochemical firefly luciferase enzyme assay for NPC (AID 624030). Note: nearly all actives have a fitted effect of over 70% in size. Note: potency is the fitted concentration of half-maximal effect. To be noted: purified P. pyralis luciferase, luminescence, 5 min; series mostly up to 58.6 µM. Put shortly:
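Direct inhibition of firefly luciferase enzyme (10 nM final, 50 mM Tris Acetate) assessed by luminescence within 5 minutes. Percent activity scaled between DMSO and PTC124 positive control, with concentration-effect curves classified by fit quality and response.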

Experiment [3] can be described thus: S16 Schwann cell viability assay (CellTiter-Glo assay) (AID 624031).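 Note: cellular ATP luminescence as a viability measure; nearly all actives have a fitted effect of over 70% in size.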 The settings on record: S16 rat Schwann cells viability, 24 h; series mostly up to 57.5 µM. Put shortly: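 Luminescent ATP read-out (CellTiter-Glo) after 24 h compound exposure of native S16 rat Schwann cells at 37 °C. Signals were normalized between cell-free wells and DMSO-treated cells, set as 0% activity.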

Structures are written as SMILES. Records with an inconclusive call do not appear. Where a call stands in place of a potency, no number is given. The source made the active and inactive calls. Calls come from the whole dose curve; as a rule, active = well fitted curve in the direction sought with a large enough effect; inconclusive = small, poorly fitted or top-dose-only effect, or another doubt; inactive = no such curve, though single readings can be large; an effect the other way counts as inactive or inconclusive. Where a SMILES comes first, the peptide text is derived from it. Bridges are numbered along the chain shown (N, C = ends). [ ]: non-standard residue; d: D form. hArg = N=C(N)NCCCC[C@H](N)C(=O)O; Mpa = O=C(O)CCS

Sequence of Luciferin 4-monooxygenase (Photinus pyralis) (P08659 whole entry, looked up): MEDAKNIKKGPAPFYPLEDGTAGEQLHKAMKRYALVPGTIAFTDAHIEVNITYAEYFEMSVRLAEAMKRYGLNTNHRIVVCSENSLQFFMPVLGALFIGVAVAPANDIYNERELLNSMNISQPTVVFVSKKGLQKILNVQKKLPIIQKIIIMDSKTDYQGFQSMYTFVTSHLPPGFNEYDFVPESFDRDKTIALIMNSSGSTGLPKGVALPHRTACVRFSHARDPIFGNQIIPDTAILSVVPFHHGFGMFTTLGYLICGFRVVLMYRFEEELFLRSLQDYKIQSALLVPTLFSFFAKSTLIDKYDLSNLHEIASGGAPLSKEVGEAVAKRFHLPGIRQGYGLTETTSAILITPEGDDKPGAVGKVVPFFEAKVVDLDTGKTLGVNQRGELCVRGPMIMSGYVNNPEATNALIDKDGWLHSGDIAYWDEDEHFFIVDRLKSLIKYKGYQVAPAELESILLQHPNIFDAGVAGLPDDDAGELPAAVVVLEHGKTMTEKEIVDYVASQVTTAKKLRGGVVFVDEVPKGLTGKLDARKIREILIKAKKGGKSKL

With `O=C(O)Cc1ccc(CCNS(=O)(=O)c2ccc(Cl)cc2)cc1`, the Potency entry in experiment [1] and in experiment [2] was “inactive” each time. The compound was called inactive in experiment [3].
Take `NNC(=O)CP(=O)(c1ccccc1)c1ccccc1`: the Potency result in experiment [1] and in experiment [2] was “inactive” each time. The compound was called inactive in experiment [3].
Consider `NC(=O)c1ccc([N+](=O)[O-])cc1Cl`, for which the Potency result in experiment [1] and in experiment [2] was “inactive” each time. For the same compound, the outcome in experiment [3] was inactive.
For `NNc1nnc(NN)c2ccccc12`, the Potency entry in experiment [1] is “inactive”. Besides, in experiment [3], the outcome was inactive.
Consider `O=c1[nH]cnc2nc[nH]c12`, for which the Potency entry in experiment [1] and in experiment [2] was “inactive” throughout. In experiment [3], the compound was classed as inactive.
Turning to `Cc1cccc(C(=O)O)c1O`, in experiment [2], the Potency result was “inactive”.
Consider `CC(=O)N(CC(O)CO)c1c(I)c(C(=O)NCC(O)CO)c(I)c(C(=O)NCC(O)CO)c1I` (stereo unspecified), for which the Potency result in experiment [2] was “inactive”. The result in experiment [3] was inactive.
For `CCOc1ccc(C(=O)OCCN(CC)CC)cc1`, the Potency entry in experiment [2] was “inactive”. Besides, the compound was called inactive in experiment [3].
In the case of `COc1cc(C(=O)NCCCCCC(=O)O)cc(OC)c1OC`, the Potency result in experiment [1] and in experiment [2] was “inactive” throughout. The result in experiment [3] was inactive.
Take `NS(=O)(=O)c1ccc(C(=O)O)cc1`: in experiment [2], the Potency entry is “inactive”.
Consider `CC(=O)NCc1c(I)c(NC(C)=O)c(I)c(C(=O)O)c1I`, for which the Potency result in experiment [1] and in experiment [2] was “inactive” in each case. In experiment [3], the result was inactive.
In the case of `O=C(O)c1ccc(OCCCOc2ccc(C(=O)O)cc2)cc1`, the Potency result in experiment [1] and in experiment [2] was “inactive” in each case. Besides, in experiment [3], the result was inactive.
As for `CC(CN(C)C)C(C)(O)Cc1ccc(Cl)cc1` (stereo unspecified), in experiment [1], the Potency is 14.1 µM (active). Besides, the Potency entry in experiment [2] was “inactive”. Moreover, in experiment [3], the outcome was inactive.
Take `CC1CCN(CCCC(=O)c2ccc(F)cc2)CC1`: the Potency result in experiment [2] was “inactive”.
Take `CC(C)C[C@@H](N)C(=O)O`: the Potency entry in experiment [1] and in experiment [2] was “inactive” each time. Moreover, the call in experiment [3] was inactive.
Take `CN(C(=O)c1c(O)c2ccccc2n(C)c1=O)c1ccccc1`: the Potency result in experiment [1] and in experiment [2] was “inactive” throughout. The outcome in experiment [3] was inactive.
On to `C[C@@H]1CCC[C@H](C)N1`, for which the Potency result in experiment [1] and in experiment [2] was “inactive” throughout. Besides, the outcome in experiment [3] was inactive.
Take `Cc1c(NC(=O)c2cccnc2)c(=O)n(-c2ccccc2)n1C`: the Potency entry in experiment [2] is “inactive”. Besides, the compound was classed as inactive in experiment [3].
As for `COc1ccc2cc(CCC(C)=O)ccc2c1`, in experiment [1], the Potency entry was “inactive”. For the same compound, in experiment [3], the compound was called inactive.
`NS(=O)(=O)c1cc(-c2nn[nH]n2)c(NCc2cccs2)cc1Cl`: the Potency result in experiment [1] is “inactive”. Further, the compound was classed as inactive in experiment [3].
In the case of `NC(N)=NS(=O)(=O)c1ccc(N)cc1`, in experiment [2], the Potency result was “inactive”.
`O=C(CCBr)N1CCN(C(=O)CCBr)CC1`: the Potency result in experiment [2] is “inactive”. In experiment [3], the compound was classed as inactive.
For `N[C@@H](Cc1ccc(O)cc1)C(=O)O`, in experiment [2], the Potency entry is “inactive”. Further, in experiment [3], the outcome was inactive.
For the compound `CCS(=O)(=O)CCn1c([N+](=O)[O-])cnc1C`, the Potency entry in experiment [2] is “inactive”. The result in experiment [3] was inactive.
As to `CCCCCCCCCCCCCCCCN`, the Potency result in experiment [2] was “inactive”. Moreover, the result in experiment [3] was inactive.
With `NCC1CCC(C(=O)Oc2ccc(CCC(=O)O)cc2)CC1` (stereo unspecified), in experiment [2], the Potency entry was “inactive”. Besides, in experiment [3], the call was inactive.
With `NS(=O)(=O)c1cc2c(cc1C(F)(F)F)NCNS2(=O)=O`, the Potency result in experiment [2] is “inactive”. Also, the compound was called inactive in experiment [3].
Take `CC1CCc2cc(F)cc3c(=O)c(C(=O)O)cn1c23` (stereo unspecified): in experiment [2], the Potency entry is “inactive”. Further, in experiment [3], the call was inactive.
For `CCCCCCCCCCC(CO)CCCCCCCC` (stereo unspecified), the Potency entry in experiment [2] is “inactive”. In experiment [3], the call was inactive.
With `C[C@H]1COc2c(C3(N)CC3)c(F)cc3c(=O)c(C(=O)O)cn1c23`, the Potency result in experiment [2] is “inactive”. Also, the outcome in experiment [3] was inactive.
`O=C1c2ccccc2S(=O)(=O)N1CCCCN1CCN(c2ncccn2)CC1`: the Potency entry in experiment [2] is “inactive”. Also, in experiment [3], the outcome was inactive.
As for `NCc1ccc(S(N)(=O)=O)cc1`, in experiment [2], the Potency entry was “inactive”. Besides, the outcome in experiment [3] was inactive.
Turning to `O=c1[nH]c2cc(C(F)(F)F)c(N3CCOCC3)cc2n(CP(=O)(O)O)c1=O`, the Potency entry in experiment [2] is “inactive”. Moreover, in experiment [3], the outcome was inactive.
As to `Cc1cccc(C)c1NC(=O)CC12CCCN1CCC2`, in experiment [2], the Potency entry is “inactive”. In experiment [3], the compound was called inactive.
In the case of `NC(=O)NS(=O)(=O)c1ccc(N)cc1`, the Potency result in experiment [2] is “inactive”. In addition, the call in experiment [3] was inactive.
As for `CC(C)CCOC(=O)c1ccc(N(C)C)cc1`, in experiment [2], the Potency was 6.42 µM (active). Further, in experiment [3], the call was inactive.
For `O=C(O)COC(=O)Cc1ccccc1Nc1c(Cl)cccc1Cl` the same measures were “inactive” and “inactive”.
Regarding `NC(=O)[C@@H]1CSSCCC(=O)N[C@@H](CCCCN=C(N)N)C(=O)NCC(=O)N[C@@H](CC(=O)O)C(=O)N[C@@H](Cc2c[nH]c3ccccc23)C(=O)N2CCC[C@H]2C(=O)N1` ([Mpa][hArg]GDWPC-NH2; disulfide 1-7), in experiment [2], the Potency entry is “inactive”. For the same compound, the call in experiment [3] was inactive.
On to `CCCCCCCCCCCCCCCCC(C(=O)O)C(O)(CC(=O)O)C(=O)O` (stereo unspecified), for which the call in experiment [3] was inactive.
In the case of `Cc1ncc(CO)c(CN)c1O`, the Potency result in experiment [2] is “inactive”. In experiment [3], the compound was classed as inactive.
In the case of `Cc1[nH]c(C)c(Cl)c(=O)c1Cl`, in experiment [2], the Potency result was “inactive”. The result in experiment [3] was inactive.
As to `Nc1c2c(nc3c1CCC3)CCCC2`, the Potency entry in experiment [2] was “inactive”. For the same compound, in experiment [3], the result was inactive.
Take `CCN(CC)S(=O)(=O)c1ccc(C(=O)O)cc1`: the Potency entry in experiment [2] is “inactive”. For the same compound, in experiment [3], the result was inactive.
Take `Cc1c(NC(C)C)c(=O)n(-c2ccccc2)n1C`: in experiment [2], the Potency entry is “inactive”. Besides, the outcome in experiment [3] was inactive.
As for `CCN(CC)CCOC(=O)C(c1ccccc1)c1ccccc1`, in experiment [2], the Potency result was “inactive”. Also, the compound was called inactive in experiment [3].
Regarding `OCc1ccc(Cl)cc1Cl`, the Potency entry in experiment [2] was “inactive”. In addition, the compound was called inactive in experiment [3].
As to `CCN(CC)CC1CCCCN1CC(=O)N1c2ccccc2C(=O)Nc2cccnc21` (stereo unspecified), in experiment [2], the Potency entry is “inactive”. In addition, in experiment [3], the call was inactive.
As to `O=C(/C=C/c1ccccc1)OCc1ccccc1`, the compound was classed as inactive in experiment [3].
Take `NC(N)=NCCN1CCCCCCC1`: the Potency result in experiment [2] was “inactive”. Moreover, the outcome in experiment [3] was inactive.
On to `CCN1CC(CCN2CCOCC2)C(c2ccccc2)(c2ccccc2)C1=O` (stereo unspecified), for which the Potency result in experiment [2] was “inactive”. The compound was called inactive in experiment [3].
With `Cc1ccccc1N=Nc1ccc(N=Nc2c(O)ccc3ccccc23)c(C)c1`, the Potency entry in experiment [2] is “inactive”. Also, the result in experiment [3] was inactive.
`O=c1[nH]c(=O)c2ccccc2o1`: the Potency entry in experiment [2] was “inactive”. Further, in experiment [3], the compound was called inactive.
`CN(C/C=C/C#CC(C)(C)C)Cc1cccc2ccccc12`: the Potency result in experiment [2] was “inactive”. Besides, the result in experiment [3] was inactive.
Consider `O=C(O)Cc1cn(-c2ccccc2)nc1-c1ccc(Cl)cc1`, for which the Potency entry in experiment [2] was “inactive”. The outcome in experiment [3] was inactive.
Consider `CC(CSC(=O)c1ccccc1)C(=O)N1C[C@@H](Sc2ccccc2)C[C@H]1C(=O)O` (stereo partly specified), for which, in experiment [2], the Potency entry was “inactive”. For the same compound, the outcome in experiment [3] was inactive.
As to `O=S1(=O)OC(c2ccc(O)cc2)(c2ccc(O)cc2)c2ccccc21`, in experiment [3], the compound was called inactive.

The values are drawn from PubChem BioAssay (NCATS).
